Data on 25 molecules can be found in PubChem BioAssay (NCATS).

Inconclusive results are not listed. A number with no mark means an inactive call. Activity calls are given as the source filed them. Calls follow the shape of the dose curve; as a rule, active = well fitted curve in the direction sought with a large enough effect; inconclusive = small, poorly fitted or top-dose-only effect, or another doubt; inactive = no such curve, though single readings can be large; an effect the other way counts as inactive or inconclusive.

The test system of experiment [1] is OV90. Put plainly: Primary qHTS to identify gynecologic anti-cancer compounds using libraries of approved drugs and bioactive compounds (AID 1345084). Also: nearly all actives have a fitted effect of over 55% in size. Particulars: Gynecologic cancer cell panel viability, ATPlite luminescence, 48 h; series mostly up to 57.5 µM. Summed up:
(§1)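 In this quantitative HTS, cell killing is estimated from loss of ATP-dependent luciferase light. Cells see five compound concentrations over a 48 h exposure.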
(qHTS replaces the single test concentration by a dilution series.)

Experiment [2] concerns PA-1. The description is as above. To be noted: Gynecologic cancer cell panel viability, ATPlite luminescence, 48 h; series mostly up to 57.5 µM. Summed up: as §1
(In ATP-based viability assays light output follows the ATP content of the culture.)

For experiment [3], the system named is SKOV3. The description is as above. To be noted: Gynecologic cancer cell panel viability, ATPlite luminescence, 48 h; series mostly up to 57.5 µM. In outline: as §1
The test system of experiment [4] is Tov-21-G. The experiment is described as above. To be noted: Gynecologic cancer cell panel viability, ATPlite luminescence, 48 h; series mostly up to 57.5 µM. In outline:
as §1

For experiment [5], the system named is Tov112D. Described as above. Particulars: Gynecologic cancer cell panel viability, ATPlite luminescence, 48 h; series mostly up to 57.5 µM. Summed up: as §1
The nature of experiment [6]: qHTS assay to identify inhibitors of the type 1 interferon - major histocompatibility complex class I in skeletal muscle: Counter screen cell viability and HiBit confirmation (AID 1347412). As to all read-outs here: nearly all actives have a fitted effect of over 60% in size. To be noted: iHSKM muscle cells + IFN-b, HiBiT or CellTiter-Glo, 24 h; for activity change, negative = inhibition: at 45.9 µM (top of the series). In outline:
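After 24 h with human IFN-beta (4 ng/ml) and compound titrations (top 46 uM final, 1:3, 12 points), HLA-B HiBit myoblasts were lysed for either Nano-Glo HiBiT luminescence or CellTiter Glo viability on paired plates.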

Experiment [7] can be described thus: Drug repurposing screens with cells derived from glioblastoma tumor samples (AID 1345199). Also: nearly all actives have a fitted effect of over 40% in size. Particulars: GBM patient neurospheres viability, ATP luminescence, 48 h. In outline: (§2)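 Primary testing used CD133+ neurospheres from four GBM patients, seven concentrations, 48 h exposure and ATP-based viability; confirmation added three slower-growing patient lines.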

Experiment [8] deals with astro. The description is as above. To be noted: viability, ATP luminescence, 48 h; series mostly up to 45.9 µM. Summed up:
as §2

Where [9] appears, read: at 45.9 µM (top of the series), tumour line B.
[10] abbreviates: at 45.9 µM (top of the series), tumour line D.
Setting [11] is: at 46.1 µM (top of the series), tumour line C.
% is scaled to controls: 0 for no effect and ±100 for the full control effect; potency is read from the fitted curve at half-maximal effect.

On to `C=CCCN1CCC2(CC1)CN(C(=O)c1c(F)cccc1F)c1ccc(Cl)cc12`, for which the Potency result in experiment [1], in experiment [2], in experiment [3], in experiment [4] and in experiment [5] was “inactive” throughout.
Regarding `CC1(C)CN(C(=O)c2ccc(-c3cccc4nc(NC(=O)C5CC5)nn34)cc2)C1`, the Potency result in experiment [1], in experiment [2], in experiment [3], in experiment [4] and in experiment [5] was “inactive” throughout. Further, the Potency in experiment [6] (HiBiT) was 7.87 µM (active). Moreover, the activity change, negative = inhibition in experiment [6] (Viability) is 3.01%.
Regarding `Cn1ncnc1[C@@H]1c2n[nH]c(=O)c3cc(F)cc(c23)N[C@H]1c1ccc(F)cc1`, the Potency entry in experiment [1], in experiment [2], in experiment [3], in experiment [4] and in experiment [5] was “inactive” each time.
For `C=C1C(=O)OC2/C=C(\CO)CC/C=C(\C=O)C(OC)C(OC(=O)C(C)CC)C12` (stereo not drawn), the Potency entry in experiment [1], in experiment [2], in experiment [3] and in experiment [5] was “inactive” throughout.
Regarding `CN(C)c1ccnc2sc3c(=O)n(N4CCCCCC4)cnc3c12`, the Potency result in experiment [1], in experiment [2], in experiment [3], in experiment [4] and in experiment [5] was “inactive” throughout.
Take `Cn1ncc2cc(-c3cnc(N)c(Cl)c3N3CCC4(CCNC4=O)CC3)ccc21`: the Potency entry in experiment [1], in experiment [2], in experiment [3], in experiment [4] and in experiment [5] was “inactive” in each case. Besides, the activity change, negative = inhibition in experiment [6] (Viability) is 5.32%.
As to `C=C1C(=O)O[C@@H]2[C@H]1CC[C@H](C)[C@]1(CCC(=O)O1)C2(C)O` (stereo partly drawn), the Potency entry in experiment [1], in experiment [2], in experiment [3] and in experiment [5] was “inactive” in each case.
Take `CCC(C(C)O)n1ncn(-c2ccc(N3CCN(c4ccc(OCC5COC(Cn6cncn6)(c6ccc(F)cc6F)C5)cc4)CC3)cc2)c1=O` (stereo not drawn): the Potency entry in experiment [1], in experiment [2], in experiment [3], in experiment [4] and in experiment [5] was “inactive” each time.
Consider `C=C1C(=O)OC2CC(C)C(CCC(C)=O)=CCC12` (stereo not drawn), for which the Potency entry in experiment [1], in experiment [2], in experiment [3] and in experiment [5] was “inactive” throughout.
Turning to `CCC[C@@]1(CCc2ccccc2)CC(O)=C([C@H](CC)c2cccc(NS(=O)(=O)c3ccc(C(F)(F)F)cn3)c2)C(=O)O1`, the Potency result in experiment [1], in experiment [2], in experiment [3], in experiment [4] and in experiment [5] was “inactive” each time. Also, the results for the activity, negative = cell killing in experiment [7] (setting [9]), in experiment [7] (setting [10]) and in experiment [7] (setting [11]) were -17%, -1.26% and -12.2%, respectively.
`O=C(NCCO)c1cccc(-c2cc(Nc3ccc(OC(F)(F)F)cc3)ncn2)c1`: the Potency result in experiment [1], in experiment [2], in experiment [3], in experiment [4] and in experiment [5] was “inactive” each time.
In the case of `Cc1cc(-c2nc3cc(F)ccc3s2)ccc1NC(=O)[C@@H](N)CCCCN`, the Potency in experiment [1] was 8.91 µM (active); in experiment [2] it was 10 µM (active); in experiment [3], 11.2 µM (active); in experiment [4], 14.1 µM (active); in experiment [5] it was 15.8 µM (active); in experiment [6] (Viability), 22.2 µM (active).
In the case of `COc1ccnc(CS(=O)c2nc3cc(OC(F)F)ccc3[nH]2)c1OC` (stereo not drawn), the Potency result in experiment [1], in experiment [2], in experiment [3], in experiment [4], in experiment [5] and in experiment [8] was “inactive” throughout. The activity, negative = cell killing in experiment [7] (setting [9]) is -14.8%; in experiment [7] (setting [10]) it was -24.9%; in experiment [7] (setting [11]), -12.9%. Also, the Potency in experiment [7] (tumour line A) is 28.2 µM (active).
For the molecule `COc1cc2c(cc1OC(C)C)[C@H](c1ccc(Cl)cc1)N(c1ccc(N(C)CC3CCC(N4CCN(C)C(=O)C4)CC3)cc1)C(=O)C2` (stereo partly drawn), the Potency result in experiment [1], in experiment [3] and in experiment [5] was “inactive” in each case. For the same molecule, in experiment [2], the Potency is 11.2 µM (active).
For the molecule `COC(C)(C)CCn1nc(Nc2c(C)cccc2C)c2cnc(Nc3ccc(OCCN4CCCC4)c(F)c3)nc21`, the Potency is 14.1 µM (active) in experiment [1]; 2.82 µM (active) in experiment [2]; 15.8 µM (active) in experiment [3]; 1.78 µM (active) in experiment [4]; 15.7 µM (active) in experiment [6] (HiBiT). In addition, the Potency result in experiment [5] was “inactive”.
Consider `O[C@@](Cc1ncc(CC2(C(F)(F)F)CC2)[nH]1)(c1ccc(-n2cccn2)cc1)C(F)(F)F`, for which the Potency result in experiment [1], in experiment [2], in experiment [3], in experiment [4] and in experiment [5] was “inactive” each time.
As for `C=C1C(=O)O[C@@H]2/C=C(/C)[C@@H](OC(C)=O)C/C=C(\C)C[C@@H](OC(=O)/C(=C/CO)CO)[C@@H]12`, the Potency entry in experiment [1], in experiment [2], in experiment [3] and in experiment [5] was “inactive” throughout.
As to `COc1ccccc1N1CCN(c2ncnc3n[nH]c(Br)c23)CC1`, the Potency result in experiment [1], in experiment [2], in experiment [3], in experiment [4] and in experiment [5] was “inactive” throughout.
Turning to `CC[C@H](C)/C=C(C)/C=C/C1=CC2=CC(=O)[C@]3(C)OC(=O)[C@@H](C(C)=O)[C@@H]3C2=CO1`, the Potency entry in experiment [1], in experiment [2], in experiment [3] and in experiment [5] was “inactive” in each case.
Regarding `C=C1C(=O)OC2C1CCC1(C)C(O)CC=C(C)C21` (stereo not drawn), the Potency entry in experiment [1], in experiment [2], in experiment [3] and in experiment [5] was “inactive” throughout.
Take `C1=C/COCc2cc(ccc2OCCN2CCCC2)Nc2nccc(n2)-c2cccc(c2)COC/1`: the Potency in experiment [1] is 17.8 µM (active); in experiment [2] it was 2.82 µM (active); in experiment [3], 8.91 µM (active); in experiment [4] it was 10 µM (active); in experiment [5] it was 11.2 µM (active); in experiment [6] (HiBiT) it was 3.52 µM (active).
With `Cc1ccc(C2(C(=O)N3CCC(n4nc(-c5ccccc5)oc4=O)CC3)CC2)cc1`, the Potency entry in experiment [1], in experiment [2], in experiment [3], in experiment [4] and in experiment [5] was “inactive” in each case.
On to `CC(/C=C/C(=O)NO)=C\[C@@H](C)C(=O)c1ccc(N(C)C)cc1`, for which the Potency in experiment [1] is 2.24 µM (active); in experiment [2], 1 µM (active); in experiment [3] it was 1.58 µM (active); in experiment [4], 3.55 µM (active); in experiment [5], 1.78 µM (active); in experiment [6] (HiBiT), 1.76 µM (active). In addition, the activity change, negative = inhibition in experiment [6] (Viability) was -7.11%.
Consider `Nc1nc(NC2CC2)cc(-c2cccc(Cl)c2Cl)n1`, for which the Potency entry in experiment [1] was “inactive”. Besides, the Potency in experiment [2] is 28.2 µM (active); in experiment [3], 14.1 µM (active); in experiment [5] it was 12.6 µM (active).
For `CCN1CCC[C@@H]1CNC(=O)c1ccc2c(c1)NC(=O)c1cccc(C)c1S2`, the Potency entry in experiment [1], in experiment [2], in experiment [3], in experiment [4] and in experiment [5] was “inactive” throughout.
